CaV13 FRET inh – Disruptors of the CACNA1D IQ motif to Ca2+-dependent inactivation inhibitor domain association, primary screening, Förster resonance energy transfer in intact living …; AID 743397; 0.098% of 340,000 active; inhibition, % at 12.3 µM; HEK cells, CFP/YFP FRET ICDI-IQ, plate reader, 10 min; percent FRET-ratio fall versus neutral wells;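 active = mean replicate inhibition of at least 30% and at least 1% of replicates passing that level; inconclusive = only one of the two criteria is met; inactive = neither criterion is met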
IDE act – human IDE activators in live cells, primary screen, fluorescence polarization, HEK cells, FAbeta-B substrate | 0.073% of 340,000 active | activation, % at 5.96 µM | FAbeta-B cleavage; 0% vehicle, 100% cell-free pure enzyme wells | Insulin-degrading enzyme (Homo sapiens), P14735;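 active = activation above the mean of all tested compounds plus 3 SD, set per screening campaign, cut at about 17% in these data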
Target sequence (P14735 whole entry, looked up): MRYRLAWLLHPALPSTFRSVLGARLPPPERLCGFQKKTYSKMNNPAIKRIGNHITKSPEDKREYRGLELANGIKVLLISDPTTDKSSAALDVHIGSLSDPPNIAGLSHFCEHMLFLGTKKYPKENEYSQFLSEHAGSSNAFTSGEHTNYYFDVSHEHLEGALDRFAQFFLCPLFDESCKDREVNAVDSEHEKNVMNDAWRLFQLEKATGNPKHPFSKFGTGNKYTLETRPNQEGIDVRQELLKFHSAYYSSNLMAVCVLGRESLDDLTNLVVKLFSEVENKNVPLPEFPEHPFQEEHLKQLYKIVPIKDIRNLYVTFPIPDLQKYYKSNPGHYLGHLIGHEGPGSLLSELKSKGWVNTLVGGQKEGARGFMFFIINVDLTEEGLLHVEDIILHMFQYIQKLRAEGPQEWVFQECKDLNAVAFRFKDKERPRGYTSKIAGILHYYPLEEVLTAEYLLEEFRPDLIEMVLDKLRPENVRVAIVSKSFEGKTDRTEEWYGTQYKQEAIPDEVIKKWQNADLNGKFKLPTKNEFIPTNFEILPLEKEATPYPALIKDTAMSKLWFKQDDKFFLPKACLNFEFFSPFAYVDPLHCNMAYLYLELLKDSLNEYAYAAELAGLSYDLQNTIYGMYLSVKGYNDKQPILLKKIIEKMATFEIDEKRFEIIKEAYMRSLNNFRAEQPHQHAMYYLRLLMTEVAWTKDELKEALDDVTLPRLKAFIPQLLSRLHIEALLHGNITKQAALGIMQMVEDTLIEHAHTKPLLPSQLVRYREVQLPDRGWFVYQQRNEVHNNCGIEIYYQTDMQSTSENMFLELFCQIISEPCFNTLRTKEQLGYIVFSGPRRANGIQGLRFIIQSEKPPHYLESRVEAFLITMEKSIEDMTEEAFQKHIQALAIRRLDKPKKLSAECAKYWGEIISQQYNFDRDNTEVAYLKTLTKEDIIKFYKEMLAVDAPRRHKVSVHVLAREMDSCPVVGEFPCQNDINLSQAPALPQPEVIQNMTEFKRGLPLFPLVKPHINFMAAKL
M18AAP inhibitor – PfM18AAP inhibitors, malaria aminopeptidase, primary screen, biochemical, QFRET, recombinant enzyme; M18 aspartyl aminopeptidase (Plasmodium falciparum 3D7); H-Glu-NHMec fluorogenic cleavage; inhibition, % at 7.35 µM; 1.2% of 290,000 active; AID 1822, 2009;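 active = inhibition above the campaign mean inhibition over all tested compounds plus 3 SD, cut at about 28% in these data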
IDE inh – human IDE inhibitors in live cells, primary screen, fluorescence polarization, HEK cells, FAbetaB substrate; Insulin-degrading enzyme (Homo sapiens), P14735; FAbetaB cleavage; inhibition, % at 5.59 µM; 0.41% of 320,000 active;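 active = percent inhibition above the average of all tested compounds plus 3 SD, set per screening campaign, cut at about 16% in these data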;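 also: IDE supplied by intact live HEK cells; FP after avidin binding of uncleaved biotin substrate so inhibition keeps polarization high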
ALR inh – inhibitors of human ALR sulfhydryl oxidase, primary screen, biochemical, H2O2 detection, HRP-luminol luminescence, single point | purified ALR, DTT oxidation | FAD-linked sulfhydryl oxidase ALR (Homo sapiens), P55789 | inhibition, % (test concentration not listed) | 3.8% of 290,000 active;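 active = mean replicate inhibition above about 79%, with every replicate also reaching it, limit read from the data; inconclusive = only one of the two criteria met; inactive = mean below limit and not every replicate reaching it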
PolyA inhibitor – polyadenylation inhibitors in yeast reporter cells, primary screen, luminescence, S. cerevisiae. AID 1875, 2009. activity score, % at 12 µM. 0.02% of 300,000 active. S. cerevisiae SKY197-pL101 polyadenylation reporter, beta-gal luminescence; efflux-impaired pdr1/pdr3 knockout yeast; score 100 = 6 SD above DMSO;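 active = lowest replicate activity score at least 50, where 100 means six control SD above control mean; inconclusive = lowest score under 50 but half or more replicates reach 50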;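 also: yeast exposed to compound for 9 h at 30 °C; higher score means more reporter readthrough which indicates perturbed polyadenylation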
Hits are given with their value; i = inactive; ? = inconclusive; nt = no result shown. This is a sample that favours compounds with a hit; in the whole collection about 4.1% have one here.

SMILES	CaV13 FRET inh	IDE act	M18AAP inhibitor	IDE inh	ALR inh	PolyA inhibitor
CCCC(=O)Nc1ccc(-c2csc(N/N=C\c3ccncc3)n2)cc1	i	i	i	i	98	i
O=c1c2ccccc2nc2n1C(CBr)CS2 (centres undefined)	i	i	i	i	i	i
CCC(CC)c1nnc(NC(=O)c2cc(C(=O)OC)cc([N+](=O)[O-])c2)s1	i	i	30	i	i	i
COc1ccccc1NC(=S)NNC(=O)c1cc(C)n(C)n1	i	i	i	i	77.0	i
COc1cccc(N2CCN(C(=O)CCS(=O)(=O)c3ccc4c(c3)oc(=O)n4C)CC2)c1	i	i	i	i	98.4	i
O=C(/C=C/c1ccco1)Nc1ccccc1N1CCCC1	i	i	i	i	98.9	i
COc1ccc(CCNC(=O)CSc2ccc(NC(C)=O)cc2)cc1OC	i	i	i	i	98	i
Oc1c(Br)cc(Br)cc1C=Nc1ccc2[nH]ncc2c1	i	i	i	i	i	i
COC(=O)c1c(NC(=O)CN2CCC3(O)CCCCC3C2c2ccc(OC)cc2OC)sc(C)c1C (centres undefined)	i	i	44.1	i	nt	i
Cc1cc2cc(CNC(=O)C3CCCC3)ccc2n1C	i	i	nt	i	97	i
CC(=O)Nc1cccc(-c2ccnc3c2CC(C(=O)NCc2cccc(Cl)c2)O3)c1 (centres undefined)	45.2	nt	nt	nt	nt	nt
O=C(OC1CCOC1=O)c1cccc(S(=O)(=O)N2CCc3ccccc3C2)c1 (centres undefined)	i	i	i	i	i	i
CSc1ccc(Cn2c(C)c(C(=O)NCc3cccc(Cl)c3)sc2=O)cc1	42	nt	nt	nt	nt	nt
Cc1cc(N=Nc2ccccc2C(=O)O)c(C)c(C)c1O	i	i	i	i	81	i
Cc1ccccc1C(=O)NC(=S)N(C)C1CCCCC1	nt	i	i	i	i	i
COCCNC(=S)Nc1ccc2nc(N3CCCC3)cc(C)c2c1	i	i	i	i	i	i
COc1ccc(C#Cc2ccc3c(=O)c4ccccc4n(C)c3c2)cc1	nt	i	i	i	i	i
N#CCC(=O)Nc1ccc(C(=O)NNC(=S)NC2CCCCC2)cc1	i	nt	nt	i	94	nt
COc1ccc(S(=O)(=O)N(CC(=O)N2CCOCC2)Cc2ccccc2)cc1	i	i	i	i	nt	i
C=CCNC(=O)c1onc(CSc2cccc(OCC)c2)c1C(=O)O	i	i	i	i	94	i
Cc1ccc(CNc2nc(C)nc3sc4c(c23)CCC4)cc1	i	i	i	i	i	i
O=C(O)/C=C\C(=O)Nc1ccccc1N1CCN(c2ccccc2)CC1	i	i	i	i	98.1	i
Nc1ccc2nc(-c3ccc(-c4nc5ccc(N)cc5[nH]4)cc3)[nH]c2c1	i	nt	i	i	98.6	i
CCOC(=O)c1sc(NC(=O)CSc2nccn2C)nc1C	i	i	i	i	98	i
CCOc1ccc(CC(=O)C2C(=O)CC(C)(C)CC2=O)cc1OCC	i	i	i	i	i	i
SMILES	CaV13 FRET inh	IDE act	M18AAP inhibitor	IDE inh	ALR inh	PolyA inhibitor
COc1ccc(CC(C(=O)Nc2cccc(F)c2)c2nn[nH]n2)c(OC)c1 (centres undefined)	i	i	i	i	i	i
Cc1cc(SCNC(=O)c2ccccc2)nc(C(C)C)n1	i	i	i	i	98.5	i
COc1ccc(CCC(C)Nc2cccc(C)c2)cc1 (centres undefined)	i	i	i	i	99	i
CCN(CC)c1ccc(C=Nc2cc(C)cc(C)c2)c(O)c1	i	i	i	i	i	i
N/C(=N/O)c1ccccc1N1CCC(Cc2ccccc2)CC1	i	i	i	i	91.8	i
COc1ccc(/C=C/C(=O)OC(C)CN2CCOCC2)cc1 (centres undefined)	i	i	i	i	i	i
O=C(CCCN1C(=O)C(c2ccccc2)Oc2cccnc21)NCCc1ccc(Cl)cc1 (centres undefined)	i	i	i	i	i	i
CN(C)c1cccc(C(=O)NNC(=S)NC2CCCC2)c1	i	i	i	i	99	i
CCOC(=O)Cc1csc(NC(=O)CSc2nccn2C)n1	i	i	i	i	99	i
O=C(Nc1nncs1)c1ccc2c(c1)OCO2	i	i	29	i	i	i
C=CCNC(=O)c1ccccc1S(=O)c1ccccc1C#N (centres undefined)	nt	i	i	i	98.9	i
CCN(C(=O)COC(=O)C1CCN(S(=O)(=O)c2ccc(C)c(C)c2)CC1)C1CCCCC1	i	i	nt	i	nt	nt
CC[C@]12C(=O)N(C)C[C@H]([C@@H]3C(=O)N(Cc4ccccc4)C(=O)[C@@H]31)N2C(=O)c1ccc(C(C)(C)C)cc1	i	i	nt	nt	nt	nt
O=C(NNC(=S)NC(=O)c1cccnc1)c1ccc(F)cc1	i	i	i	i	98	i
CCCCc1c(O)nc(SCC(=O)c2ccccc2)n(-c2ccccc2C)c1=O	i	i	i	i	97.3	i
Cc1ccc(/C=C2\CCC3=C2OC(N)=C(C#N)C3c2ccc(C)cc2)cc1 (centres undefined)	nt	i	i	56.4	nt	i
Cc1cccnc1NC(=S)Nc1ccc(Cl)c(Cl)c1	i	i	i	i	i	i
COc1cccc(N2CCN(c3ccc4nnc(CCC(=O)Nc5ccc(F)cc5)n4n3)CC2)c1	i	i	i	i	80.3	i
O=C(Nc1ccc(Cl)cc1)N1CCSC1=NCc1ccccc1	i	i	i	i	i	i
O=C(Cc1cccc2ccccc12)Nc1ccc(N2CCOCC2)cc1	i	i	i	i	i	i
CCOC(=O)N1CCN(C(=O)CN(c2ccc(OCC)cc2)S(C)(=O)=O)CC1	i	i	i	i	i	i
CC(=O)Nc1sc(N/N=C\c2ccc(O)cc2)nc1-c1cccs1	i	i	i	i	91	i
Cc1ccc(Nc2nc(N)nc(CCl)n2)cc1	i	nt	i	i	i	i
Cc1ccc(S(=O)(=O)/N=C2/C=C(Sc3ncn[nH]3)C(=O)c3ccccc32)cc1	nt	i	51.2	i	i	nt
Cc1c(C(=O)NCc2cccc(Cl)c2)sc(=O)n1Cc1cccc(F)c1	i	nt	nt	nt	nt	nt
COc1ccccc1C#Cc1ccc2c(=O)c3ccccc3n(C)c2c1	i	i	29.6	i	i	i
CCCN=C1N(C)C[C@@H]2[C@@H]3C(=O)N(C)C(=O)[C@@H]3[C@](CC)(C(=O)OC)N12	i	i	nt	nt	nt	nt

Screening results: PubChem, several laboratories
